Several values for one entry are separate records, joined by “and”; a condition that tells them apart may be missing. Identical values can stand only once. Some compounds were tested as several samples or in several runs, with calls that do not always agree. Activity calls are given as the source filed them. How the source made its calls: active means hit-call score of the fitted dose curve at least 0.9, where 1 is the maximum; inactive means score below 0.9.
read-out: Pselectin, SELP (gene 6403); assay: BSK_4H_Pselectin: BioMAP Diversity Plus: 4H Assay for Pselectin Biomarker Activity (AID 2283026); settings: primary human endothelial cells (HUVEC); actives raise or lower the signal
Procedure: BSK_4H is a cell-based, multiplexed-readout assay that uses umbilical vein endothelium, a human vascular primary cell, with measurements taken at 24 hours after chemical dosing in a 96-well plate.BSK_4H_Pselectin is an assay component measured in the BSK_4H assay. It measures P-Selectin antibody related to regulation of gene expression using ELISA technology.Data from the assay component BSK_4H_Pselectin was analyzed into 1 assay endpoint. This assay endpoint, BSK_4H_Pselectin, was analyzed with bidirectional fitting relative to DMSO as the negative control and baseline of activity. Using a type of binding reporter, gain or loss-of-signal activity can be used to understand changes in the signaling as they relate to the gene SELP. Furthermore, this assay endpoint can be referred to as a primary readout, because this assay has produced multiple assay endpoints where this one serves a signaling function. To generalize the intended target to other relatable targets, this assay endpoint is annotated to the cell adhesion molecules intended target family, where the subfamily is selectins.
The levels of cell surface (or secreted, indicated by the prefix "s") biomarker endpoints were measured by ELISA. Overt cytotoxicity to cells in confluent adherent cultures (all systems other than the BT system) was assessed by measuring total protein levels using sulforhodamine B (SRB) staining in parallel cultures at the time of biomarker measurements, indicated as SRB endpoints. For proliferation assays for adherent cell types, individual cell types are cultured at sub-confluence and relative cell numbers quantified by SRB staining at time points optimized for each system (48 h: 3C and CASM3C systems; 72 h: BT and HDF3CGF systems; 96 h: SAg system). SRB was performed by staining cells with 0.1% SRB after fixation with 10% TCA and reading wells at 560 nm.Viability and proliferation of PBMC (T cells) was quantified by Alamar Blue reduction for the SAg and BT systems. For PBMC viability (referred to as PBMC Cytotoxicity within the assay endpoint names), cells were plated (75,000/well in a 96-well plate) and then chemical samples added for 1 h before addition of activators, SEB and TSST-1 (20 ng/mL final concentration each). Cells were incubated for 90 h. Then, Alamar Blue (20 uL/well) (Invitrogen, Cat DAL1100) was added for 6 h, and the plates were read with a fluorescence microplate reader at 546/580 nm (excitation/emission). For PBMC proliferation, cells were plated and activated as above but incubated for only 16 h prior to addition of Alamar Blue. Plates were read after 6 h.

Row | Compound | outcome | AC50
1 | Nc1cccc(N)n1 | inactive | 
2 | CCC1(C)C(=O)N(Cl)C(=O)N1Cl (stereo not given) | inactive | 
3 | CCCCCCC=O | inactive | 
4 | C[N+](C)(C)CCCNS(=O)(=O)C(F)(F)C(F)(F)C(F)(F)C(F)(F)C(F)(F)C(F)(F)C(F)(F)C(F)(F)F |  | 30 µM (active) and 16.8 µM (active)
5 | CCOC(=O)C1=NN(c2ccc(Cl)cc2Cl)C(C)(C(=O)OCC)C1 (stereo not given) | inactive | 
6 | Clc1cc(Cl)c(Cl)c(Cl)c1Cl |  | 34.7 µM (active)
7 | CCCCCCCCCCCC(=O)N(C)CC(=O)O | inactive | 1.89 µM (active)
8 | C1CNCCN1 | inactive | 
9 | Oc1ccc(/C=C/c2cc(O)cc(O)c2)cc1 | inactive | 
10 | CC(Cl)COP(=O)(OCC(C)Cl)OCC(C)Cl (stereo not given) | inactive | 
11 | O=C1CCCCCCCCCCCN1 | inactive | 
12 | CCc1cccc(C)c1N(C(=O)CS(=O)(=O)O)C(C)COC (stereo not given) | inactive | 
13 | Nc1ccc(C(=O)O)cc1 | inactive | 
14 | O=C1CCCCCCCCCCC1 | inactive | 
15 | CCOC(=O)C1=NOC(c2ccccc2)(c2ccccc2)C1 | inactive | 
16 | Oc1c(Cl)cc(Cl)c(Cl)c1Cl |  | 31.5 µM (active)
17 | CC(c1cc(C(C)(C)C)cc(C(C)(C)C)c1O)c1cc(C(C)(C)C)cc(C(C)(C)C)c1O |  | 0.965 µM (active)
18 | Oc1ccccc1Cc1ccccc1O | inactive | 
19 | c1ccc2sc(SSN3CCOCC3)nc2c1 |  | 4.4 µM (active)
20 | CC/C=C\CCOC(=O)c1ccccc1O |  | 12.4 µM (active)

Row | Compound | outcome | AC50
21 | CC(C)C(=O)OCCc1ccccc1 | inactive | 
22 | CCCCC1C(=O)N(c2ccccc2)N(c2ccccc2)C1=O | inactive | 
23 | CCCCCCCO | inactive | 
24 | COc1ccc(C(=O)c2ccccc2)c(O)c1 | inactive | 
25 | Cc1c(O)cccc1O | inactive | 
26 | CCCC(C)C(=O)OCC (stereo not given) | inactive | 
27 | c1ccc2c(c1)[nH]c1ccccc12 | inactive | 
28 | CC(CCC(=O)O)(c1ccc(O)cc1)c1ccc(O)cc1 | inactive | 
29 | c1ccc(Nc2cccc3ccccc23)cc1 |  | 35.2 µM (active) and 33 µM (active)
30 | CCCCCC1=CCCC1=O | inactive | 
31 | O=C(Oc1ccccc1)c1ccccc1C(=O)Oc1ccccc1 | inactive | 
32 | CC1=CC=C(C(C)C)CC1 | inactive | 
33 | C=CCCCCCCCCC=O | inactive | 
34 | CC/C=C\C/C=C\C/C=C\CCCCCCCC(=O)OC |  | 19.9 µM (active)
35 | COC(OC)(C(=O)c1ccccc1)c1ccccc1 | inactive | 
36 | C=CC(=O)OCCCCCCCC(C)C | inactive | 
37 | O=C(Cl)c1c(Cl)c(Cl)c(C(=O)Cl)c(Cl)c1Cl | inactive | 
38 | CC1(C)CC(O)CC(C)(C)N1[O] | inactive | 
39 | C=C(C)C(=O)OCCCCCCCCCCCC | inactive | 

Reference: PubChem BioAssay (EPA / NIEHS)
